Molecules are shown by their SMILES. The whole screen tested about 150,000 compounds, of which about 6,500 (4.3%) were called active. Another 12% or so got no clear call; they are omitted. Calls follow the shape of the dose curve; as a rule, active = well fitted inhibition curve with a large enough effect (not every such curve was filed as active); inconclusive = small, poorly fitted or top-dose-only effect, or another doubt; inactive = no such curve, though single readings can be large or run the other way. This excerpt belongs to a sample that is enriched for actives.
% is scaled to controls: 0 for no effect and ±100 for the full control effect; potency is read from the fitted curve at half-maximal effect.

15-hydroxyprostaglandin dehydrogenase [NAD(+)] (Homo sapiens), sequence (P15428 whole entry, looked up): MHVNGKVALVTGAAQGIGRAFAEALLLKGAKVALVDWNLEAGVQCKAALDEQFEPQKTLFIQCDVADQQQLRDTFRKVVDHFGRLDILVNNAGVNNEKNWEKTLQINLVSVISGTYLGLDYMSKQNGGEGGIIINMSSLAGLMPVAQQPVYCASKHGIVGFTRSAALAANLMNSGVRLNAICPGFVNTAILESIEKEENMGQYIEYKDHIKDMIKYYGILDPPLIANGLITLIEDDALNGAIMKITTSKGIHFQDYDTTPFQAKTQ

The assay deals with 15-hydroxyprostaglandin dehydrogenase [NAD(+)] (Homo sapiens) (UniProt P15428). Put plainly: qHTS Assay for Inhibitors of HPGD (15-Hydroxyprostaglandin Dehydrogenase). The conditions noted are these: purified HPGD, NADH fluorescence kinetic, PGE2 substrate; activity change, negative = inhibition: active compounds read low. The essentials:
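NADH formation kinetics: reaction with 30 uM PGE2 and 1 mM NAD+ (final), 20 nM enzyme, Tris-HCl pH 8 with Tween 20, after 15 min compound preincubation at room temperature. Fluorescence change, last versus first of five reads.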
Take `Nc1ccc(Oc2ccc(Cl)cc2)cc1`: the activity change, negative = inhibition was -8.65% (inactive).
Still for that read-out and setting: as for `CCOC(=O)CN(Cc1ccc(OC)c(OC)c1)S(=O)(=O)c1ccc(OC)cc1`, the figure is 1.91% (inactive); as for `CC1CN(C(=O)c2ccc3c(c2)OCO3)OC(c2ccccc2)O1` (stereo unspecified), -4.25% (inactive).
On the same count and under the same terms, as for `COc1ccc(-c2[nH]ncc2/C=N/NC(=O)c2cc(Br)ccc2O)c(OC)c1`, the figure is -16.3% (inactive).
The same measure, in the same setting: then `COc1ccc(NC(=O)COC(=O)c2ccc(NS(=O)(=O)/C=C/c3ccccc3)cc2)cc1`, with -13.7% (inactive); and `COc1cc(C(=O)Nc2nccs2)cc(OC)c1OC`, with -15.1% (inactive).
For `CCOC(=O)c1c(/N=C/C2C(=O)CC(C)(C)CC2=O)sc(C)c1C`, the activity change, negative = inhibition is -11.6% (inactive).
Take `CCCCCNC(=O)c1cccnc1SCC(=O)Nc1ccccc1OC`: the Potency is 10 µM (active).
For the compound `O=C(C1CCN(c2nnc(-n3cccc3)s2)CC1)N1CCc2ccccc2C1`, the Potency is 14.1 µM (active).
As for `O=C(Cc1ccccc1)NNS(=O)(=O)c1ccc([N+](=O)[O-])cc1`, the activity change, negative = inhibition is -13.6% (inactive).
`COc1ccc([N+](=O)[O-])cc1N(CC(O)Cn1nnc2ccccc21)S(=O)(=O)c1ccc(C)cc1` (stereo unspecified): the Potency was 28.2 µM (active).
Turning to `C=CCNC(=O)c1cc2nc(C3CC3)cc(C(F)F)n2n1`, the activity change, negative = inhibition is -7.97% (inactive).
Regarding `O=[N+]([O-])c1c(NCCO)cc(Sc2nc3ccccc3s2)c2nonc12`, the Potency is 11.2 µM (active).
In the case of `O=[N+]([O-])c1ccccc1/C=N/n1c(COc2ccccc2)n[nH]c1=S`, the Potency is 7.08 µM (active).
For `COc1ccc(C(C[N+](=O)[O-])n2nc(C)cc2C)cc1` (stereo unspecified), the Potency is 31.6 µM (active).
On to `O=C(CSc1nnc(SCc2ccc(Cl)cc2)s1)N/N=C/c1ccccc1Cl`, for which the activity change, negative = inhibition was -3.98% (inactive).
Same read-out and setting: as for `O=C(Cn1cnc2c(cnn2-c2ccccc2)c1=O)NCc1ccccc1`, the figure is -9.12% (inactive); as for `COc1ccc(NS(=O)(=O)c2ccc(NC(=O)C(C)(C(F)(F)F)C(F)(F)F)cc2)nn1`, -19.1% (inactive).
As to `Nc1nc(SCC(=O)NNc2c(Cl)cc(Cl)cc2Cl)n[nH]1`, the Potency is 35.5 µM (active).
On to `Cc1ccc(CC2S/C(=C(/C#N)C(=O)N3CCOCC3)N(c3ccccc3)C2=O)cc1` (stereo unspecified), for which the activity change, negative = inhibition was -13.9% (inactive).
Still for that read-out and setting: then `COC(=O)C1=C(C(=O)OC)[C@@H]2Nc3ccccc3[C@@]23C[C@@H](C(=O)OC)N(S(=O)(=O)c2ccc([N+](=O)[O-])cc2)C3=N1`, with -10.9% (inactive); and `CCOC(=O)C1=C(C)NC(=S)NC1c1cccs1` (stereo unspecified), with -5.68% (inactive).
Same read-out and setting: as for `CCC(CC)c1nnc(NC(=O)/C=C/c2ccco2)s1`, the figure is -29.6% (inactive); as for `Cc1cc(C)nc(NC(=O)c2cccc([N+](=O)[O-])c2)c1`, -3.35% (inactive); as for `CCCSc1nc2c(c(=O)[nH]c(=O)n2C)n1CCc1ccccc1`, -20.7% (inactive).
Take `O=C(NNC(=O)c1cc2c(s1)CCCC2)c1ccccc1`: the activity change, negative = inhibition is -17.6% (inactive).
On the same count and under the same terms, then `Cc1c(NC(=O)CCCOc2ccccc2)cccc1[N+](=O)[O-]`, with -12.9% (inactive).
On to `C=CCN1c2ccccc2[C@]23C[C@@H](C(=O)OC)N(S(=O)(=O)c4ccc([N+](=O)[O-])cc4)C2=NC(C(=O)OC)=C(C(=O)OC)[C@H]13`, for which the activity change, negative = inhibition was -18.4% (inactive).
`CCOc1ccccc1C(=O)NCc1ccco1`: the Potency is 22.4 µM (active).
With `COc1cc(OC)c(-n2cc(-c3ccc(Cl)cc3)[nH]c2=O)cc1Cl`, the Potency is 7.08 µM (active).
Take `CN(C)C(=O)c1ccc2c(c1)C1C3CCC(C3)C1C(c1ccccc1)N2` (stereo unspecified): the activity change, negative = inhibition is -9.73% (inactive).
Regarding `CC(C)(C)C1CCc2c(sc3nc(SCC(N)=O)nc(N)c23)C1` (stereo unspecified), the Potency was 28.2 µM (active).
On to `COCCNC(=O)COc1ccc(C)c(C)c1`, for which the Potency is 20 µM (active).
Take `O=C(Nc1ccccc1)OCc1cc(-c2ccc(Cl)cc2)on1`: the activity change, negative = inhibition was -7.01% (inactive).
Turning to `Cc1nn(CC(=O)Nc2nc3ccccc3s2)c(C)c1[N+](=O)[O-]`, the activity change, negative = inhibition is -4.84% (inactive).
On to `Cc1cc(C)cc(Oc2nc3c(C)cccn3c(=O)c2/C=C(\C#N)C(=O)NC2CCS(=O)(=O)C2)c1` (stereo unspecified), for which the activity change, negative = inhibition was -10.8% (inactive).
For the compound `CCc1ccccc1NC(=O)CN(C)C(=O)COc1ccc(C)nc1[N+](=O)[O-]`, the activity change, negative = inhibition was -2.83% (inactive).
The same measure, in the same setting: then `CN(C)C(CNC(=O)c1ccc(S(=O)(=O)NCc2ccco2)cc1)c1ccccc1` (stereo unspecified), with -10.1% (inactive); and `CN(C)S(=O)(=O)c1cccc(NC(=S)N/N=C/C(=O)c2ccccc2)c1`, with -16% (inactive).
`CCCc1nc(SCC(=O)Nc2ccccc2OC)c2c(=O)n(C)c(=O)n(C)c2n1`: the activity change, negative = inhibition was -0.308% (inactive).
As to `CCNC(=O)NC(=O)C(C)OC(=O)C1CCN(S(=O)(=O)c2ccccc2F)CC1` (stereo unspecified), the activity change, negative = inhibition is -13.3% (inactive).
Regarding `CCC(=O)Nc1sc(C(=O)N2CCCCC2)c(C)c1C#N`, the Potency is 4.47 µM (active).
As to `CCCN=C1NC(=O)C(CC(=O)NCCc2ccc(OC)c(OC)c2)S1` (stereo unspecified), the activity change, negative = inhibition was -5.13% (inactive).
Still for that read-out and setting: then `COCCNC(=O)c1ccc(N2CCC3(CC2)OCCO3)c([N+](=O)[O-])c1`, with -17.4% (inactive); and `COc1ccc(C(=O)NC2(C(F)(F)F)NC(=O)N(CCCc3ccccc3)C2=O)c(OC)c1OC` (stereo unspecified), with -2.88% (inactive).
As to `O=C(c1ccc2c(c1)OCO2)N1CCNc2ccccc2C1`, the Potency is 25.1 µM (active).
As to `O=C(O)c1ccc(/C=N/NC(=O)c2ccc(Br)cc2)cc1`, the activity change, negative = inhibition is -2.06% (inactive).
Still for that read-out and setting: as for `Cc1ccc(S(=O)(=O)N(C)CC(=O)N2CCc3ccccc32)cc1`, the figure is -3.12% (inactive).
With `NS(=O)(=O)c1ccc(NC(=O)COC(=O)C2(c3ccc(F)cc3)CCCC2)cc1`, the activity change, negative = inhibition is -17% (inactive).
Take `O=C(NCc1ccc2c(c1)OCO2)C12CC3CC(CC(C3)C1)C2`: the Potency was 31.6 µM (active).
In the case of `O=C(CC1NCCNC1=O)Nc1cc(Cl)cc(Cl)c1` (stereo unspecified), the activity change, negative = inhibition is -10.9% (inactive).
Turning to `CCOC(=O)c1ccc(N2C(=O)CC(N(C)Cc3ccccc3)C2=O)cc1` (stereo unspecified), the activity change, negative = inhibition was -4.27% (inactive).
Same read-out and setting: then `O=C(Nc1cccc(C(=O)N2CCCC2)c1)c1ccccc1`, with -13.5% (inactive); and `COc1nc(N(C)C)nc(N2CC(=O)N(CCNS(=O)(=O)c3ccc(C)cc3)C2=N)n1`, with -10.5% (inactive).
For the compound `COc1ccc(-c2nc3c(c4c2C[C@H](c2ccccc2)OC4)CN(C(=O)c2cccnc2)CC3)c(C)c1`, the activity change, negative = inhibition was -9.44% (inactive).
In the case of `COC(=O)c1cccc(-n2[nH]nnc2=S)c1`, the Potency was 28.2 µM (active).
Take `O=C(CS(=O)(=O)Cc1ccccc1)NCC1CCCO1` (stereo unspecified): the activity change, negative = inhibition is -19.1% (inactive).
Regarding `COc1ccc(-c2nc3c(c4c2C[C@H](c2ccccc2)OC4)CN(C(=O)c2ccco2)CC3)c(C)c1`, the activity change, negative = inhibition is -11.6% (inactive).
Same read-out and setting: then `CNC(=S)NNC(=O)c1sccc1OCc1ccccc1`, with 1.03% (inactive); and `Cc1ccnc(NC(=O)c2ccoc2C)c1`, with -2.58% (inactive); and `C=CCNC(=S)NNC(=O)COc1c(Cl)cc(Cl)cc1Cl`, with -21.2% (inactive).
Turning to `CCS(=O)(=O)N1Cc2ccccc2CC1C(=O)Nc1nc2ccc(F)cc2s1` (stereo unspecified), the activity change, negative = inhibition is -14% (inactive).
On the same count and under the same terms, then `O=c1cc(O)nc(SCc2ccccc2Cl)[nH]1`, with -21.6% (inactive); and `Cn1c(=NC(=O)c2cnccn2)sc2ccccc21`, with -8.2% (inactive); and `Cc1ccn(-c2cccc(-n3ccc(C)n3)n2)n1`, with -19.2% (inactive).
On the same count and under the same terms, then `CCn1c(COc2ccc(OC)cc2)nnc1SCC(=O)Nc1cc(OC)ccc1OC`, with 1.56% (inactive); and `CC(C)NC(=O)CSc1ccccc1C(=O)NCc1ccc2c(c1)OCO2`, with -1.41% (inactive); and `CN(c1ccccc1)S(=O)(=O)c1ccc(Cl)c(C(=O)NCCc2c[nH]c3ccccc23)c1`, with -0.557% (inactive).
`CCCCN(CC)C(=S)Nc1ccc2nc3n(c(=O)c2c1)CCCCC3`: the activity change, negative = inhibition is -1.94% (inactive).
`Cc1ccc(Cl)cc1-c1ccc(/C=N/n2cnnc2)o1`: the activity change, negative = inhibition is -18.9% (inactive).
With `COC(=O)C1=C(C(=O)OC)[C@@H]2N(C)c3ccccc3[C@@]23C[C@@H](C(=O)OC)N(S(=O)(=O)c2cccs2)C3=N1`, the activity change, negative = inhibition is -9.16% (inactive).
As to `C/C(=N\NC(=O)CCn1nc(C)cc1C)C(C)(C)C`, the activity change, negative = inhibition is -2.63% (inactive).
Still for that read-out and setting: as for `CCCCC/C=C\C/C=C\CCCCCCCCCC(=O)NCC(=O)O`, the figure is -8.47% (inactive); as for `CCCCNC(=O)C(=O)c1ccccc1NC(C)=O`, -11.5% (inactive).
As for `O=C(CNS(=O)(=O)c1ccccc1)NCC(=O)OCc1ccccc1F`, the activity change, negative = inhibition was 0.393% (inactive).
Same read-out and setting: then `CCOc1ccccc1N1CCN(C(=S)Nc2ccc(S(N)(=O)=O)cc2)CC1`, with -4.15% (inactive); and `Cc1cccc(-c2nc3ccccc3c(=O)n2NC(=O)Cc2ccc(Cl)cc2)c1`, with -9.37% (inactive); and `CCCCC/C=C\C/C=C\CCCCCCCCCC(N)=O`, with -6.01% (inactive).
Still for that read-out and setting: as for `O=C(O)c1ccc(N=NN2CCOCC2)cc1`, the figure is -13.6% (inactive).
`COC(=O)C/C=C/[C@@H](C)[C@H](NC(=O)OCC(Cl)(Cl)Cl)c1ccccc1`: the activity change, negative = inhibition was -2.46% (inactive).
Still for that read-out and setting: then `CCCSc1nc2[nH]ncc2c(=O)[nH]1`, with -15.8% (inactive); and `CCOc1ccc(OCC)c(NC(=O)C2CCN(S(=O)(=O)c3c(C)noc3C)CC2)c1`, with -8.5% (inactive).
For `C=CCn1cc(C(=O)NCc2ccc(Cl)cc2)c(=O)c2cc(S(=O)(=O)N(CC)CC)ccc21`, the activity change, negative = inhibition was 15.1% (inactive).
On the same count and under the same terms, then `COc1ccc(CC(=O)Nc2ccc(C(=O)NC(C)(C)C)cc2)cc1`, with -10.9% (inactive).
On the same count and under the same terms, as for `CC(=O)Nc1ccc(C(=O)OCC(=O)Nc2ccc([N+](=O)[O-])cc2C(F)(F)F)cc1`, the figure is -4.2% (inactive); as for `COc1cc(OC)nc(N/N=C(\c2ccccc2)c2ccncc2)n1`, -10.6% (inactive).
On to `Oc1c(C=Nc2cccc3nsnc23)ccc2ccccc12`, for which the Potency was 25.1 µM (active).
`CCOc1ccc(S(=O)(=O)NCC2CCCO2)cc1` (stereo unspecified): the activity change, negative = inhibition is -2.22% (inactive).
In the case of `CC(=O)NC1C(Oc2ccc(C)cc2)OC2COC(c3ccco3)OC2C1O` (stereo unspecified), the activity change, negative = inhibition was 0.675% (inactive).
Same read-out and setting: then `Cc1cc(C)c(C#N)c(SCC(=O)NN2CC(=O)N(c3ccccc3F)CC2=O)n1`, with -14% (inactive).
Take `COc1cc(NS(=O)(=O)c2ccc(N/C=C(\C=O)c3nc4cc(Cl)ccc4o3)cc2)nc(OC)n1`: the Potency was 14.1 µM (active).

Values taken from PubChem BioAssay AID894 (National Center for Advancing Translational Sciences (NCATS), 2007).
